# Compound activity deposited in PubChem by several laboratories.
# Sampled rows, rich in hits. Any-hit rate of the full collection: about 5.9%.
# HSF-1 act: HSF-1 activators, primary screen, NIH3T3-HGL cells, MG132 stress, luminescence, single point; activation, % at 9 µM; NIH3T3-HGL HSF-1 luciferase reporter, 8 h; 100% = twice DMSO control signal; 1.7% of 300,000 active; AID 504408, 2011;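 active means mean replicate activation of at least 50% with a set share of replicates each reaching 50%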;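 further: 0% = median of the neutral control wells and 100% = twice that signal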
# AHR activator: AHR activators, primary screen, cell-based, luminescence, luciferase reporter, human; Aryl hydrocarbon receptor (Homo sapiens), P35869; AHR-responsive luciferase reporter cells; activation, % at 5 µM; 2.5% of 320,000 active; AID 2796, 2010; in the data active means activation above about 47%;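 further: 0% = vehicle wells and 100% = reference agonist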
# Target sequence (P35869 whole entry, looked up): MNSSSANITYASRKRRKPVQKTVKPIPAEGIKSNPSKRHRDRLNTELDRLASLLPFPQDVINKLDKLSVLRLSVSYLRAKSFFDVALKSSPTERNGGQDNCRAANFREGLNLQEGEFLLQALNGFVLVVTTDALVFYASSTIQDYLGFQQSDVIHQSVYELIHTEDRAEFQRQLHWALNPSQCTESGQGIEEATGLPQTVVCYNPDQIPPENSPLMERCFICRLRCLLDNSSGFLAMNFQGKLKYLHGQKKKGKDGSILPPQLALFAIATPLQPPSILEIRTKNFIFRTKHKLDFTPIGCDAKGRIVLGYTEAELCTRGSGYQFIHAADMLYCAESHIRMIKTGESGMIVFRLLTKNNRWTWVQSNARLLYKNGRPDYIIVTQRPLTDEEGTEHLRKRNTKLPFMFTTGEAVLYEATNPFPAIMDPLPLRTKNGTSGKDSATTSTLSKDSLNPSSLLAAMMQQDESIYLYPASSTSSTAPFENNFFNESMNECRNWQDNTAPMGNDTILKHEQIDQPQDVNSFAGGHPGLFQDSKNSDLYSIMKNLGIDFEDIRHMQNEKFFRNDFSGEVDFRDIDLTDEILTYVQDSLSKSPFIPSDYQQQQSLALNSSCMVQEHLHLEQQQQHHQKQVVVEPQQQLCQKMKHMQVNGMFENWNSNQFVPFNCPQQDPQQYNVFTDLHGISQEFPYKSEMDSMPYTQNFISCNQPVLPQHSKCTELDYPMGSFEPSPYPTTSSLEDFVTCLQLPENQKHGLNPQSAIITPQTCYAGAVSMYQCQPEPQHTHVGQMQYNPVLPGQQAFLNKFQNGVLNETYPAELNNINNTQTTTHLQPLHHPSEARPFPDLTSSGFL
# DAX1 inh: DAX1 (NR0B1) inhibitors, primary screen, cell-based, HEK293, Gal4-DAX1, luciferase luminescence. Nuclear receptor subfamily 0 group B member 1 (Homo sapiens), P51843. HEK293 Gal4-DAX1 luciferase reporter. inhibition, % at 6.75 µM. 0.99% of 340,000 active. AID 504766, 2011;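 active means inhibition above the mean over all tested compounds plus 3 SD, cut at about 4.2% in these data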;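 further: 0% = DAX1-transfected cells with DMSO and 100% = empty-vector control cells with DMSO; inhibition shows as a rise in luminescence from relieved DAX1 repression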
# HSF1 inh: HSF1 inhibitors in luciferase reporter cells, primary screen, cell-based, NIH3T3, luminescence; 0.77% of 300,000 active; NIH3T3-HGL HSE-luciferase, MG132-induced, luminescence 8 h; active compounds read low; activity change, negative = inhibition, % at 7.5 µM (by protocol);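 active means more than half of replicate wells show activity change below -50%, luminescence cut by over half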;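 further: luciferase reports HSF-1 transcriptional activity via heat shock element; 0% = median of DMSO wells and -100% = zero luminescence signal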
# HSP90 refold inh: HSP90 inhibitors, primary screen, cell lysate, luminescence | Heat shock protein HSP 90 (rabbit reticulocyte lysate; luciferase refolding) | Rabbit reticulocyte lysate, luciferase refolding luminescence, 3 h | inhibition, % at 5.6 µM | 0.91% of 290,000 active | AID 1789, 2009;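 active means inhibition above the screen-wide mean plus 3 SD, computed separately per campaign, cut at about 16% in these data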;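 further: 0% = DMSO wells and 100% = 60 µM geldanamycin wells; inhibitors lower the luminescence because luciferase stays unfolded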
# GAA850 FXN act: FXN promoter activators, primary screen, cell-based, luciferase luminescence, HEK293 lucGAA850; HEK293 lucGAA850 FXN promoter luciferase reporter, 24 h; percent of 10 µM SAHA response; activation, % at 6 µM; 0.56% of 360,000 active;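 active means activation above the average of all compounds screened plus 3 SD, cutoff fixed separately per campaign, cut at about 7.5% in these data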;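 further: 0% = DMSO wells and 100% = 10 µM SAHA wells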
# HSP90 inh confirm: HSP90 inhibitors, confirmation, cell lysate, luminescence; shares compounds with HSP90 refold inh; rabbit reticulocyte lysate, luciferase refolding luminescence, 3 h; inhibition, % at 5.9 µM; 64% of 2,300 active; AID 1846, 2009; in the data active means inhibition above about 18%;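 further: 0% = vehicle wells and 100% = reference inhibitor wells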
# luciferase ctr: firefly luciferase inhibitors, HSP90 counter-screen, confirmation, artefact control for HSP90 inhibitor project, biochemical, luminescence, triplicate; shares compounds with HSP90 refold inh; purified native firefly luciferase; inhibition, % at 5.9 µM; 48% of 2,300 active; AID 1847, 2009;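 active means inhibition above the mean inhibition of all tested sample wells plus 3 SD, cut at about 10% in these data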;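 further: 0% = DMSO with luciferase and 100% = wells lacking luciferase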
# The depositor's hits bear a star; / = no result given.
SMILES,HSF-1 act,AHR activator,DAX1 inh,HSF1 inh,HSP90 refold inh,GAA850 FXN act,HSP90 inh confirm,luciferase ctr
Cc1cc(C)n2nc(SCC(=O)N(CCC#N)c3ccc(F)cc3)nc2n1,/,1,0,/,/,1,/,/
O=c1oc2cc(O)ccc2cc1-c1nc2c(s1)CCc1ccccc1-2,/,14,1,/,-1,5,/,/
CCOC(=O)/C(C#N)=C\c1cn(C)c2ccccc12,11,0,0,0,3,2,/,/
Clc1ccccc1/C=C/c1nc(-c2ccccn2)no1,-46,-11,-7,-39,64*,-9,86*,83*
O=C(O)COc1ccccc1/C=N/NC(=O)c1cc(-c2ccc(F)cc2)nc2ccccc12,-24,13,-1,-9,17*,2,25*,8
Cc1nc(NC(=O)c2ccco2)sc1-c1csc(Nc2ccc(Cl)cc2)n1,-24,75*,-1,-11,19*,-2,5,-24
CCOc1ncccc1C(=O)NNC(=O)c1cccc(S(=O)(=O)N2CCOCC2)c1,/,7,0,/,/,2,/,/
Cc1cccc(C)c1OCC(=O)Nc1ccc2c(c1)C(=O)NC2=O,0,-4,0,-3,-1,1,/,/
CCc1ccc(/C=N/NC(=O)c2ccccn2)cc1,44,4,0,13,23*,-1,73*,65*
CN(C)/C=C1/Sc2ccccc2C1=O,-16,12,1,0,21*,1,-2,-16
Nc1cccc(-c2cc3ccccc3oc2=O)c1,-2,-8,-1,-5,44*,-10,35*,-16
Cc1cccc(-n2ncc3c(N4CCOCC4)ncnc32)c1,-50,-7,-3,-40,54*,-5,77*,68*
Clc1ncccc1-c1nnn(-c2ccccc2)n1,9,30,1,11,21*,4,17*,3
Cc1ccc2oc(=O)c(/C=C(\O)c3cccs3)nc2c1,119*,30,5.6*,60,18*,6,42*,-16
COC(=O)c1sc(NC(=O)CSc2nnnn2C)nc1C,28,8,0,10,2,3,/,/
CCOC(=O)c1sc(NC(=O)c2ccc(OC)cc2)nc1C,1,-4,0,11,18*,1,28*,-6
Cc1oc(-c2ccc(-c3ccccc3)cc2)nc1CN(CCO)C(C)C,-37,-2,-2,-26,85*,5,94*,21*
CCc1nc2ccc(C(=O)O)cc2nc1CC,-71,-6,-5,-69*,75*,0,63*,51*
O=S(=O)(Cc1ccccc1)N(O)c1ccccc1,-10,4,1,2,88*,2,92*,0
CC1Cc2cc(/C(O)=C3/C(=O)C(=O)N(CCN4CCOCC4)C3c3cccc(O)c3)ccc2O1 (stereo not given),15,-2,1,-9,18*,0,18*,8
O=C(O)c1ccc(COc2ccc3c4c(c(=O)oc3c2)CCC4)o1,0,2,-4,-1,78*,2,79*,34*
O=C(OCc1ccccc1)/C(=C/c1cccc2ccccc12)NC(=O)c1ccccc1,8,5,0,2,8,1,/,/
NC(N)=NS(=O)(=O)c1ccc(NC(=S)NC(=O)c2ccncc2)cc1,15,1,-1,-4,-4,-1,/,/
COc1ccc(-c2cc3c(=O)n(CC(=O)NCCCN4CCN(Cc5ccccc5)CC4)ncn3n2)cc1,-18,0,-2,-19,26*,2,51*,35*
COc1ccc(C)cc1S(=O)(=O)N1CCCC(C(=O)N2CCN(c3ccccc3)CC2)C1 (stereo not given),17,-1,-1,4,22*,-1,3,-2
SMILES,HSF-1 act,AHR activator,DAX1 inh,HSF1 inh,HSP90 refold inh,GAA850 FXN act,HSP90 inh confirm,luciferase ctr
COc1cc(S(C)=O)ccc1-c1nc2ncccc2[nH]1 (stereo not given),/,21,0,/,/,1,/,/
CCOc1ccccc1NC(=O)CSc1nnc(CCC(=O)Nc2ccccc2F)n1C,15,9,0,-1,2,-1,/,/
Cc1cc(C(=O)Nc2nc(-c3ccccn3)cs2)ccc1[N+](=O)[O-],-28,13,3,-31,2,-1,/,/
CCCS(=O)(=O)NC(=O)C1(C)CCN(C(=O)c2cc(OC)c(OC)c(OC)c2)C1 (stereo not given),/,/,/,/,/,-1,/,/
O=C(c1cc(-c2ccccc2Cl)on1)N1CCCC1,26,-9,0,23,51*,0,55*,49*
C[C@@H]1CN([C@H](C)CO)C(=O)CCCn2nncc2CO[C@@H]1CN(C)S(=O)(=O)c1ccc(Cl)cc1,/,/,2,/,/,2,/,/
CN1C(C(=O)NCc2ccco2)=CC(c2ccc(F)cc2)=NS1(=O)=O,-11,2,0,-9,56*,2,-1,-7
Cc1cc(C(=O)CSc2ccc(F)cc2)cc(C)c1OC(=S)N(C)C,-65,-2,0,-62*,75*,-12,70*,74*
O=C(NC(c1ccc(Cl)cc1)c1cccnc1)C1CCN(CCOc2ccc(Cl)cc2Cl)CC1 (stereo not given),/,/,/,/,/,0,/,/
CC(C)c1ccc(Nc2nnc(SCC(=O)NCC3CCCO3)s2)cc1 (stereo not given),/,10,1,/,/,0,/,/
COc1ccc(NC(=O)N2CCCC2C(=O)NCc2ccc(C)cc2)cc1 (stereo not given),6,-2,0,5,1,0,/,/
O=C(O)CSc1nnc(NC(=O)c2ccc3c(c2)OCO3)s1,-22,-9,-2,-14,26*,-3,26*,-8
COc1ccc(/C=C(\NC(=O)c2ccco2)C(=O)NCc2ccco2)cc1,-10,0,0,-4,1,0,/,/
CCOC(=O)c1nc2sc(C)c(C)c2c(=O)[nH]1,-9,1,0,-12,3,1,/,/
CC(C)(C)c1ccc(Cn2c(=O)cnc3ccccc32)cc1,-69,1,-1,-70*,22*,-9,53*,34*
Cc1ccc(S(=O)(=O)N(C)C)cc1NC(=O)CSc1nncs1,1,3,0,-3,/,0,/,/
CCSC(=Nc1ccccc1)N1CCOCC1,0,2,/,4,/,1,/,/
